What all share (experiment): NCI-60 one-dose screen, 48 h (100 = growth as untreated, 0 = no growth, -100 = all killed)
Common to all, as to details: 10 µM unless noted

Assay [1] relates to HCT-15 colon.
The subject of assay [2] is HT29 colon.
The subject of assay [3] is SNB-75 CNS.
Assay [4] has as its system SNB-19 CNS.
Assay [5] relates to PC-3 prostate.
Assay [6] concerns SK-MEL-5 melanoma.
Assay [7] has as its system UACC-62 melanoma.
The subject of assay [8] is LOX IMVI melanoma.
For assay [9], the system named is SK-MEL-28 melanoma.
Assay [10] relates to U251 CNS.

The panel holds about 83,000 compounds, 20% with a hit somewhere; the sample as a whole holds those more often.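 Negative percent growth values reflect cell death: -40 means 40% of the cells present at the start died, and -100 means all died.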 Unmarked numbers belong to inactive results. Active and inactive are the calls of the source. The calls were made as follows: active = growth percent below 10; inactive = the rest.

For `CC(=O)Oc1ccc(O)cc1`, the growth in assay [1] was 104%; in assay [2], 87.3%; in assay [3] it was 91.1%; in assay [4], 96.2%; in assay [5] it was 87.1%; in assay [6] it was 96.7%. Besides, the results for the growth in assay [7], in assay [8] and in assay [9] were 86.6%, 94.4% and 104%, respectively.

`CC(=O)Nc1ccc2c(c1)Cc1cc(F)ccc1-2`: the growth in [1] was 105%; in assay [2] it was 92.2%; in [3], 87.4%; in assay [4], 103%; in assay [5], 95.5%; in [6], 102%. The growth is 90.7% in assay [7], 95.8% in assay [8] and 117% in assay [9].

Turning to `O=C(Nc1cccc(-c2cccc(F)c2)c1)C1CCN(Cc2cccc3cccnc23)CC1`, the growth is 19.5% in [1]; 0.443% (active) in [2]; 53.6% in [3]; 77% in [4]; 51.1% in [5]; 35.2% in assay [6]. Besides, the growth in [7] is -44.8% (active); in [8], 3.29% (active); in assay [9], -40.2% (active).

`CCC[S@](=O)c1ccc2nc(NC(=O)OC)[nH]c2c1`: the growth in assay [1] is 98.9%; in assay [2], 79.2%; in [3], 86.2%; in [4], 95.2%; in assay [5] it was 89.8%; in [6], 98.7%. In addition, the growth in [7] was 89.8%; in [8], 96.5%; in assay [9] it was 107%.

As to `CCOC(=O)c1c(-c2ccc(O)cc2)c(C#N)c2c(C#N)c(N)nn2c1N`, the growth in assay [1] is 76%; in [2], 43%; in assay [3], 65.7%; in [4] it was 74.8%; in assay [5], 68.9%; in [6], 52.9%. In addition, the growth in [7] was 36.9%; in assay [8] it was 55.2%; in [9], 68.6%.

For `COc1cc(C2=N/C(=C\c3cc4ccccc4nc3Oc3ccccc3)C(=O)N2C(=N)N)cc(OC)c1OC`, the growth in assay [1] was 91.3%; in [2], 64.2%; in [3], 6.51% (active); in assay [4], 32.3%; in assay [5], 70.4%; in assay [6], 83.5%. Also, the growth is 66.9% in assay [8] and 78.4% in assay [9].

Turning to `CCOC(=O)c1c(C)nc2c(c1N)CC(=O)N2CCc1ccccc1`, the growth is 17.2% in assay [1]; 6.02% (active) in [2]; 80.1% in assay [3]; 22.4% in assay [4]; 17.3% in assay [5]; 3.27% (active) in [6]. The figures for the growth in assay [7], in assay [8] and in assay [9] were 32.1%, 9.25% (active) and 39.9%, respectively.

Take `C#Cc1ccccc1NC(=O)c1sc2nc3c(cc2c1N)CCCCC3`: the growth is 97.6% in assay [1]; 81.3% in assay [2]; 90.4% in [3]; 109% in [4]; 97.7% in [5]; 97.2% in [6]. Besides, the values for the growth in assay [7], in [8] and in assay [9] were 95.2%, 95.8% and 111%, respectively.

As for `Cc1cc(C)cc(Nc2nccc(-c3c(-c4ccc(F)cc4)ncn3C3CCNCC3)n2)c1`, the growth in [1] is 9.67% (active); in [2], -0.976% (active); in [3] it was 17%; in assay [4], 27.5%; in assay [5], 15.4%; in assay [6], -87.6% (active). For the same compound, the growth in assay [8] was -81.3% (active); in assay [9] it was -34.7% (active).

For the compound `Cn1c2ccccc2c2c(OC(=O)c3ccccc3)c3c(nc21)-c1ccccc1C3`, the growth in assay [1] was 105%; in [2], 92.1%; in [3], 90.8%; in assay [4], 105%; in assay [5], 87.3%; in [6], 96.6%. In addition, the figures for the growth in assay [7], in assay [8] and in assay [9] were 92.5%, 88.3% and 111%, respectively.

For `O=C1NC(SCc2ccc(F)cc2)=N/C1=C/c1cccc(OCc2ccc(Cl)cc2)c1`, the growth in assay [2] was 68.1%; in assay [3], 50.7%; in assay [4], 33.4%; in assay [10] it was -41.2% (active); in assay [5], 77.5%; in assay [6], 83%. In addition, the growth in assay [7] is 72%; in assay [8] it was 24.7%; in [9] it was 91.2%.

Consider `O=C(NC[C@H](O)CN1CCc2ccccc2C1)c1cc(NC2COC2)ncn1`, for which the growth in assay [2] was 86.9%; in assay [3], 74%; in assay [4], 99%; in [10], 102%; in assay [5] it was 107%; in assay [6], 107%. Besides, the growth in assay [7] is 91.8%; in assay [8], 93.9%; in [9], 88.3%.

Take `Fc1ccc(N/N=C/c2ccc(-n3cccn3)cc2)cc1`: the growth in assay [2] was 93.5%; in [3], 99.4%; in assay [4], 110%; in assay [5], 85.8%; in assay [6], 107%; in assay [7] it was 74.9%. Moreover, the figures for the growth in assay [8] and in [9] were 83.8% and 112%, respectively.

For `CCOC(=O)NCCc1nc2c([nH]1)c(=O)n(C)c(=O)n2C`, the growth is 98.5% in assay [2]; 91% in [3]; 107% in assay [4]; 108% in [10]; 91% in assay [5]; 102% in [6]. Further, the growth in assay [7] is 100%; in assay [8], 94.9%; in assay [9], 102%.

Turning to `Cc1[nH]c2ncnc(Oc3ccc(NC(=O)Nc4ccc(Cl)c(C(F)(F)F)c4)cc3)c2c1C`, the growth in assay [2] is 50.2%; in [3] it was 88.1%; in assay [4] it was 73.4%; in assay [10] it was 52.5%; in assay [5], 35%; in assay [6], 65.9%. The figures for the growth in assay [7], in assay [8] and in [9] were 55.8%, 43.4% and 59.7%, respectively.

`O=C1CCc2ccccc2N1`: the growth is 102% in assay [2]; 78.1% in assay [3]; 96.2% in assay [4]; 102% in assay [10]; 102% in [5]; 98.9% in assay [6]. The results for the growth in [7], in assay [8] and in assay [9] were 97.6%, 94.4% and 104%, respectively.

Take `C=C(C)[C@@H]1CC[C@]2(C(=O)NCCCO)CC[C@]3(C)[C@H](CC[C@@H]4[C@@]5(C)CCCNC(C)(C)[C@@H]5CC[C@]43C)[C@@H]12`: the growth in [2] was 7.18% (active); in assay [3], 72.2%; in assay [4], 85.4%; in assay [10], 53.7%; in assay [5], 49.2%; in assay [6], 13%. The growth in assay [7] is 83.8%; in [8], 78.7%; in assay [9], 51.3%.

For the compound `c1ccc2c3c([nH]c2c1)C(c1ccc(C2NCCc4c2[nH]c2ccccc42)cc1)NCC3` (configuration not stated), the growth was -74.2% (active) in assay [2]; -11.4% (active) in [3]; 2.5% (active) in assay [4]; -92.6% (active) in assay [10]; 16.8% in [5]; -92.9% (active) in assay [6]. Also, the values for the growth in assay [7], in assay [8] and in [9] were -69.9% (active), -94.6% (active) and -52.8% (active), respectively.

With `CCCCc1nc(Cl)c(C2CC(c3ccc(Cl)cc3)=NN2c2cc(Cl)cc(Cl)c2)[nH]1` (configuration not stated), the growth is 85.4% in assay [2]; 65.6% in [3]; 93% in assay [4]; 90.7% in [10]; 45.6% in [5]; 69.1% in assay [6]. In addition, the growth was 78.2% in assay [7], 67.2% in assay [8] and 99.8% in assay [9].

Regarding `CCOC(=O)c1ccc(Nc2ncnc3ccc(NC(=O)c4ccccc4)cc23)cc1`, the growth in [2] was 79.6%; in assay [3] it was 77.9%; in assay [4], 99.9%; in [10], 94.1%; in [5] it was 83.1%; in assay [6] it was 84.6%. Besides, the growth in assay [7] was 88.9%; in [8] it was 87.8%; in assay [9], 89.6%.

The values are drawn from PubChem BioAssay (NCI).
